PubChem BioAssay AID1558 (National Center for Advancing Translational Sciences (NCATS), 2009)
Records with an inconclusive call do not appear. A call without a number means that no potency is given here. The source made the active and inactive calls. The call rests on the fitted dose curve; in most records, active means well fitted inhibition curve with a large enough effect; inconclusive means small, poorly fitted or top-dose-only effect; inactive means flat fitted curve, though single readings scatter.

The compounds below were run against Microtubule-associated protein tau (Homo sapiens) (UniProt P10636) (assay: Confirmation Concentration-Response Assay for Inhibitors of Tau Fibril Formation, Thioflavin T Binding). Conditions: recombinant tau K18 P301L heparin fibrillization, ThT fluorescence; series mostly up to 100 µM.
How it was run: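 Heparin (20 uM final) induced fibrillization of human tau K18 P301L (15 uM unlabeled plus 0.24 uM Alexa 594-labeled, final) in 100 mM sodium acetate pH 7 with compound, 6 hr at 37 C. ThT (30 uM final) added, read after 1 hr (ex 450, em 510 nm).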

Microtubule-associated protein tau (Homo sapiens), sequence (P10636 561-689 P618L limits assumed): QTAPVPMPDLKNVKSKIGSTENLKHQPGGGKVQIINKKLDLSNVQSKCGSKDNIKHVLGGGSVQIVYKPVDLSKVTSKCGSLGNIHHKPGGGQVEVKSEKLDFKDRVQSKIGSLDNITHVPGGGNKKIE

| Structure (SMILES) | Potency |
| --- | --- |
| O=C(O)CSc1cc(NS(=O)(=O)c2cccc([N+](=O)[O-])c2)c2ccccc2c1O | 2 µM (active) |
| COc1ccc2c(c1)c(CC(=O)Nc1ccc(C(C)=O)cc1)c(C)n2C(=O)c1ccc(Cl)cc1 | inactive |
| Cc1ccc(NC(=O)c2c(NC(=O)Cc3ccccc3)sc3c2CCCC3)cc1 | inactive |
| Nc1cc(-c2ccccc2)c[nH]c1=O | 8.91 µM (active) |
| Cc1ccc(NCc2cc3cc4c(cc3n(CC(=O)Nc3ccc(C)cc3)c2=O)OCCO4)cc1 | inactive |
| COC(=O)c1c(NC(=O)C(C)(C)C)sc2c1C(C(=O)OC)CC2 (stereo not drawn) | inactive |
| Nc1scc2c(C(=O)N3CCOCC3)nn(-c3ccccc3)c(=O)c12 | 11.2 µM (active) |
| COc1cccc(/C=C2/SC(=S)N(CC(=O)Nc3nccs3)C2=O)c1 | inactive |
| Cc1nc2ccccc2oc1=O | inactive |
| Cn1sc(NC(=O)c2ccccc2)nc1=O | inactive |
| CC(=O)Nc1nc(C)c(-c2csc(Nc3cccc([N+](=O)[O-])c3)n2)s1 | 3.55 µM (active) |
| O=S(=O)(c1ccc(N=C2NN=C(c3cc(F)ccc3F)CS2)cc1)N1CCOCC1 | 4.47 µM (active) |
| CCc1ccc(S(=O)(=O)Nc2cc(SCC(=O)O)c(O)c3ccccc23)cc1 | 5.62 µM (active) |
| CCN(CC)c1ccc2oc(=O)c(C)nc2c1 | 10 µM (active) |
| CCOC(=O)c1nn(-c2ccc(F)cc2)c(=O)c2c(N)scc12 | 5.01 µM (active) |
| O=C(Nc1sc2c(c1C(=O)Nc1cccc(Cl)c1)CCCC2)c1cccs1 | 3.55 µM (active) |
| CCOC(=O)c1nn(-c2ccccc2)c(=O)c(C#N)c1C | inactive |
| COc1ccc(Cl)cc1NC(=O)c1c(NCc2sccc2C)sc2c1CCCC2 | 1 µM (active) |
| COc1ccc(CNC(=O)Cn2nc(C)n3cccc3c2=O)cc1 | inactive |
| O=C(Nc1nc2ccc(S(=O)(=O)N3CCCC3)cc2s1)c1ccc(F)cc1 | inactive |
| CC(=O)Nc1nc(C)c(-c2csc(Nc3ccc(O)cc3)n2)s1 | 15.8 µM (active) |
| CCn1nccc1C(=O)Nc1cc(Cl)cc(Cl)c1 | inactive |
| O=C(Cc1ccccc1)Nc1sc2c(c1C(=O)Nc1cccc(Cl)c1)CCCC2 | inactive |
| Nc1scc2c(C(=O)NCc3ccccc3)nn(-c3ccccc3)c(=O)c12 | 7.08 µM (active) |
| O=C(NCCCO)Nc1ccc2nc(-c3ccco3)c(-c3ccco3)nc2c1 | 3.16 µM (active) |
| Cc1ccc(N2C(=O)SC(Cc3ccccc3)C2=O)cc1 (stereo not drawn) | inactive |
| CCOC(=O)c1nn(-c2cccc(C(F)(F)F)c2)c(=O)c2c(N)scc12 | 0.891 µM (active) |
| COc1ccc2c(c1)c(CC(=O)N1CCOCC1)c(C)n2C(=O)c1ccc(Cl)cc1 | inactive |
